Results from PubChem BioAssay (EPA / NIEHS).
Inconclusive results are not listed. Calls of active or inactive are those of the source. Rule for the calls, unless noted: active = hit-call score of the fitted dose curve at least 0.9, where 1 is the maximum; inactive = score below 0.9.

Key:
[1] = target: Paired box protein Pax-6 (Homo sapiens) (UniProt P26367); assay: ATG_Pax6_CIS: Attagene CIS-FACTORIAL HepG2 Assay for human Paired Box 6 (PAX6) (AID 2282956); conditions: HepG2 CIS-FACTORIAL PAX6 reporter transcription, RNA readout; actives raise or lower the signal
Outline: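 HepG2 cells transiently transfected with cis-promoter-driven multiplexed reporter units sensing endogenous transcription factor activity; 24 h chemical exposure. Reporter mRNA quantified by RT-PCR, 6-FAM labelling, HpaI digestion and capillary electrophoresis; bidirectional fit versus DMSO baseline.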

[2] = ATG_PXRE_CIS: Attagene CIS-FACTORIAL HepG2 Assay for human Pregnane X Receptor Element (PXRE) (AID 2282957); conditions: HepG2 Attagene CIS-FACTORIAL PXRE reporter, mRNA; actives raise or lower the signal
Outline: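 HepG2 cells transiently transfected with cis-element-driven multiplexed reporter units; after 24 h chemical exposure, reporter mRNA measured by RT-PCR, 6-FAM labelling, HpaI digestion and capillary electrophoresis. Bidirectional fitting relative to DMSO.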

[3] = ATG_PPRE_CIS: Attagene CIS-FACTORIAL HepG2 Assay for human Peroxisome Proliferator-activated Response Element (PPRE) (AID 2282958); conditions: HepG2 PPRE cis-element reporter, Attagene transcription factor profiling; actives raise or lower the signal
Outline: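 Read-out: fluorescent reporter mRNA fragments resolved by capillary electrophoresis after RT-PCR. HepG2 cells carried transiently transfected PPRE-driven cis reporter constructs and were dosed for 24 h; gain or loss of signal fitted relative to DMSO.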

[4] = ATG_RORE_CIS: Attagene CIS-FACTORIAL HepG2 Assay for human RAR-related Orphan Receptor Element (RORE) (AID 2282959); conditions: HepG2 Attagene cis-factorial RORE reporter, mRNA; actives raise or lower the signal
Outline: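 Readout: fluorescent reporter mRNA by RT-PCR plus capillary electrophoresis, 24 h after dosing transfected HepG2 cells. Endogenous transcription factor activity on a cis promoter element is measured. Gain or loss of signal fitted against DMSO.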

[5] = ATG_Sox_CIS: Attagene CIS-FACTORIAL HepG2 Assay for human SRY-box transcription factor (SOX) (AID 2282960); conditions: HepG2 Attagene cis-factorial SOX reporter, mRNA; actives raise or lower the signal
Outline: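 Read-out: fluorescent RT-PCR products of SOX1-linked reporter transcripts resolved by capillary electrophoresis, fitted bidirectionally against DMSO. Transiently transfected HepG2 cells, 24 h after chemical exposure, endogenous transcription factor activity.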

[6] = target: Transcription factor Sp1 (Homo sapiens) (UniProt P08047); assay: ATG_Sp1_CIS: Attagene CIS-FACTORIAL HepG2 Assay for human Specificity Protein 1 (Sp1) (AID 2282961); conditions: HepG2 Sp1 cis-reporter transcription, actives raise or lower the signal
Outline: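 Read-out: fluorescence of 6-FAM-labeled, HpaI-digested RT-PCR products separated by capillary electrophoresis. HepG2 cells carried transfected cis-element reporter units and were exposed to chemicals for 24 h; gain or loss of signal fitted relative to DMSO.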

[7] = ATG_SREBP_CIS: Attagene CIS-FACTORIAL HepG2 Assay for human Sterol Regulatory Element Binding (SREBP) (AID 2282962); conditions: HepG2 Attagene cis-factorial SREBP reporter, mRNA; actives raise or lower the signal
Outline: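 HepG2 cells transiently transfected with multiplexed cis-promoter reporter units sensing endogenous transcription factors; reporter mRNA measured 24 h after dosing by RT-PCR, 6-FAM labeling, HpaI digestion and capillary electrophoresis. Bidirectional fit versus DMSO.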

[8] = ATG_TA_CIS: Attagene CIS-FACTORIAL HepG2 Assay for human TA Basal Promoter (AID 2282964); conditions: HepG2 Attagene CIS-factorial TA basal promoter reporter; actives raise or lower the signal
Outline: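 Background-control readout: TA basal promoter reporter mRNA, fitted in both directions relative to DMSO. Measured by RT-PCR and capillary electrophoresis 24 hours after treating HepG2 human liver cells transiently carrying multiplexed cis-regulated reporter constructs.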

[9] = ATG_TCF_b_cat_CIS: Attagene CIS-FACTORIAL HepG2 Assay for human T-Cell-Factor with beta-catenin (TCF/b-cat) (AID 2282965); conditions: HepG2 TCF/beta-catenin cis-reporter transcription, actives raise or lower the signal
Outline: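 Using capillary electrophoresis as the read-out, labelled reporter cDNA fragments from transiently transfected HepG2 were sized and quantified. Exposure lasted 24 hours; activity in either direction was referenced to DMSO.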

[10] = ATG_TAL_CIS: Attagene CIS-FACTORIAL HepG2 Assay for human TAL Basal Promoter (AID 2282966); conditions: HepG2 Attagene cis-factorial TAL promoter reporter; actives raise or lower the signal;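 note: background control endpoint measuring basal TAL promoter reporter mRNA not a specific factor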
Outline: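 HepG2 cells transiently transfected with multiplexed cis-promoter reporter units, dosed 24 h. Reporter mRNA quantified by RT-PCR, 6-FAM labelling, HpaI digestion and capillary electrophoresis; TAL basal promoter serves as background control, fitted bidirectionally versus DMSO.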

[11] = ATG_TGFb_CIS: Attagene CIS-FACTORIAL HepG2 Assay for human Transforming Growth Factor (TGF) (AID 2282967); conditions: HepG2 Attagene CIS TGFb reporter, mRNA transcription; actives raise or lower the signal
Outline: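 Endogenous TGFB1-linked transcription factor activity read as reporter mRNA via RT-PCR and capillary electrophoresis, 24 h after dosing transiently transfected HepG2 cells. Gain or loss of signal fitted relative to DMSO.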

[12] = ATG_VDRE_CIS: Attagene CIS-FACTORIAL HepG2 Assay for human Vitamin D Receptor Element (VDRE) (AID 2282968); conditions: HepG2 VDRE cis-reporter transcription, actives raise or lower the signal
Outline: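 RT-PCR/CE readout of reporter mRNA; HepG2, transient transfection, 24 h dosing; DMSO baseline; bidirectional analysis.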

[13] = target: Estrogen receptor (Homo sapiens) (UniProt P03372); assay: ATG_ERa_TRANS: Attagene TRANS-FACTORIAL HepG2 Assay for human Estrogen Receptor alpha (ERa) (AID 2282970; active = hit-call score of the fitted dose curve at least 0.9, where 1 is the maximum); conditions: HepG2 Attagene TRANS ERa GAL4 reporter, mRNA
Outline: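 HepG2 cells transiently transfected with multiplexed GAL4-UAS reporter units read out chimeric NR-Gal4 activity. After 24 h compound exposure, reporter mRNA was quantified by RT-PCR, 6-FAM labeling, HpaI digestion and capillary electrophoresis, relative to DMSO.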

[14] = target: Steroid hormone receptor ERR1 (Homo sapiens) (UniProt P11474); assay: ATG_ERRa_TRANS: Attagene TRANS-FACTORIAL HepG2 Assay for human Estrogen-Related Receptor alpha (ERRa) (AID 2282971; active = hit-call score of the fitted dose curve at least 0.9, where 1 is the maximum); conditions: HepG2 Attagene TRANS reporter, ERRa transactivation
Outline: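 HepG2 cells transiently transfected with GAL4-UAS reporter units and chimeric NR-Gal4 constructs; after 24 hour compound incubation, reporter mRNA quantified by RT-PCR, fluorescent labelling and capillary electrophoresis, gain of signal versus DMSO.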

[15] = target: X-box-binding protein 1 (Homo sapiens) (UniProt P17861); assay: ATG_Xbp1_CIS: Attagene CIS-FACTORIAL HepG2 Assay for human X-box Binding Protein 1 (XBP1) (AID 2282972); conditions: HepG2 XBP1 cis-element reporter, Attagene multiplex; actives raise or lower the signal
Outline: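 HepG2 cells transiently transfected with multiple cis-element reporter units report endogenous TF activity; 24 h exposure, then reporter mRNA measured by RT-PCR, 6-FAM labelling, HpaI digestion and capillary electrophoresis. Bidirectional fitting versus DMSO.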

[16] = ATG_M_19_TRANS: Attagene TRANS-FACTORIAL HepG2 Assay for M19 Transcription Factor (Internal Marker) (AID 2282974; active = hit-call score of the fitted dose curve at least 0.9, where 1 is the maximum); conditions: HepG2 Attagene TRANS-FACTORIAL M19 internal marker reporter
Outline: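 24 h chemical exposure of transiently transfected HepG2 (MRTU library). RNA → oligo(dT) RT → PCR → 6-FAM labelling → HpaI cut → CE fluorescence. Positive-direction fit vs DMSO baseline; background internal-marker readout.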

[17] = ATG_GAL4_TRANS: Attagene TRANS-FACTORIAL HepG2 Assay for GAL4 (Internal Marker) (AID 2282976; active = hit-call score of the fitted dose curve at least 0.9, where 1 is the maximum); conditions: HepG2 Attagene TRANS GAL4 internal marker reporter
Outline: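 Background-control readout: GAL4-UAS reporter transcript in transiently transfected HepG2 cells after 24 h compound exposure. Measured by RT-PCR, 6-FAM primer extension, HpaI digest and capillary electrophoresis; gain-of-signal fit versus DMSO.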

[18] = target: Signal transducer and activator of transcription 3 (Homo sapiens) (UniProt P40763); assay: ATG_STAT3_CIS: Attagene CIS-FACTORIAL HepG2 Assay for human Signal Transducer and Activator of Transcription 3 (STAT3) (AID 2282963); conditions: HepG2, Attagene cis-factorial STAT3 reporter transcription; actives raise or lower the signal
Outline: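 Transcript-level reporter assay. HepG2 transient MRTU transfection, 24 h exposure, fluorescence detection after RT-PCR and CE; DMSO baseline.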

Measured: AC50

Chain of X-box-binding protein 1 (Homo sapiens) (P17861 whole entry, looked up): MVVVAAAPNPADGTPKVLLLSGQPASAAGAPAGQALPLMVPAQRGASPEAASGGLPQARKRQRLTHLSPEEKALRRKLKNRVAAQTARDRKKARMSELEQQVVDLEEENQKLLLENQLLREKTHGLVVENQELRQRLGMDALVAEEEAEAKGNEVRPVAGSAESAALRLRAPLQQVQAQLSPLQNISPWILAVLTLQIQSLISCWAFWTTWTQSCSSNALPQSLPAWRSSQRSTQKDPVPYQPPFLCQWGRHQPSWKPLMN
Chain of Paired box protein Pax-6 (Homo sapiens) (P26367 whole entry, looked up): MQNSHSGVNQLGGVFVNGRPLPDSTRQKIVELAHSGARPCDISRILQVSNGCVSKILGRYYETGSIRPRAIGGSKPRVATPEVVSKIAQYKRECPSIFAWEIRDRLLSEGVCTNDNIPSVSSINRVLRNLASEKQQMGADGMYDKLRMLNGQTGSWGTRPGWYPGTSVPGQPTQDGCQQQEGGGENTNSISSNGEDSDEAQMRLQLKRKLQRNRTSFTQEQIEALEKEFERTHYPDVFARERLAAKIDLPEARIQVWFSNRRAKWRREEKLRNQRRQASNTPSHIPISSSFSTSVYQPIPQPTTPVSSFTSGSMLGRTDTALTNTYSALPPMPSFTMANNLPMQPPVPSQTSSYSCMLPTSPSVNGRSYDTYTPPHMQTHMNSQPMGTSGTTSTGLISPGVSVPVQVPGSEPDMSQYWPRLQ
Chain of Transcription factor Sp1 (Homo sapiens) (P08047 whole entry, looked up): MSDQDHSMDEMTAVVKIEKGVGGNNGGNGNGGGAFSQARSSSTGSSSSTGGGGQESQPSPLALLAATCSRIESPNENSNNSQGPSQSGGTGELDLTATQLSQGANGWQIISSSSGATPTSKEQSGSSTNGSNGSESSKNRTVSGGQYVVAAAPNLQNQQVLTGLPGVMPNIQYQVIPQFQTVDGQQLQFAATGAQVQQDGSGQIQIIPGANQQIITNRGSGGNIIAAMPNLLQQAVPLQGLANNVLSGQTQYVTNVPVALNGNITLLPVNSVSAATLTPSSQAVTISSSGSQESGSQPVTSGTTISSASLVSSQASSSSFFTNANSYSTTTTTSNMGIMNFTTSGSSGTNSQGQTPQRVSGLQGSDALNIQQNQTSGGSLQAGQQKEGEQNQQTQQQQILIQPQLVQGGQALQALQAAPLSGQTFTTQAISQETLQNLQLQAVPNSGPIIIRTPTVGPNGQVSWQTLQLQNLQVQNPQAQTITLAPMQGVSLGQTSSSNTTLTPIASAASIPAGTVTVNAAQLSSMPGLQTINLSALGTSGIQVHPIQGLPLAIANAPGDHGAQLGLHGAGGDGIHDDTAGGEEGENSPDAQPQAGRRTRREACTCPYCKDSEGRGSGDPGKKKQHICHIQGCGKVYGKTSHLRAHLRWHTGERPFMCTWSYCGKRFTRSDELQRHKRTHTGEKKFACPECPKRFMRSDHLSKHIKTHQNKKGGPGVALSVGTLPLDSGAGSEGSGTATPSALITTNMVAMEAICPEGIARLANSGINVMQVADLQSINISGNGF
Chain of Signal transducer and activator of transcription 3 (Homo sapiens) (P40763 whole entry, looked up): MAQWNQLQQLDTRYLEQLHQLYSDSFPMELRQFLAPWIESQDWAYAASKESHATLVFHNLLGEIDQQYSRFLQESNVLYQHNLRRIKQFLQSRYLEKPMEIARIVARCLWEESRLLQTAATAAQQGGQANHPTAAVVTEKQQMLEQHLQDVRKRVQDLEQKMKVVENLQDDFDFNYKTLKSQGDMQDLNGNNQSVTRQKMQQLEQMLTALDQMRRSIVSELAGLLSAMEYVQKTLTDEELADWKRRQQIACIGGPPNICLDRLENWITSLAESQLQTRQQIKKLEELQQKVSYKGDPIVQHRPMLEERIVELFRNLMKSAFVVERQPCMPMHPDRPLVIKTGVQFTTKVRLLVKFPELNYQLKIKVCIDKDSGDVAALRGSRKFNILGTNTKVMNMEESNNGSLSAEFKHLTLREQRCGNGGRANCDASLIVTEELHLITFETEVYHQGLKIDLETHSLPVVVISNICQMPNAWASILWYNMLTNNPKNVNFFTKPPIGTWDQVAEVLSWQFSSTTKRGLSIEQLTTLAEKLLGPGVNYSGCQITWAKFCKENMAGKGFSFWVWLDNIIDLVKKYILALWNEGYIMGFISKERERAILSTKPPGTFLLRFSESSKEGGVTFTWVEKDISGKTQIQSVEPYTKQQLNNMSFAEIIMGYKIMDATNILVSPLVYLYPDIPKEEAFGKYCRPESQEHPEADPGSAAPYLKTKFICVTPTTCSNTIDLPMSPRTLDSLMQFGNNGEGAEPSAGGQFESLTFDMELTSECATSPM
Chain of Estrogen receptor (Homo sapiens) (P03372 whole entry, looked up, the tested form may be a part): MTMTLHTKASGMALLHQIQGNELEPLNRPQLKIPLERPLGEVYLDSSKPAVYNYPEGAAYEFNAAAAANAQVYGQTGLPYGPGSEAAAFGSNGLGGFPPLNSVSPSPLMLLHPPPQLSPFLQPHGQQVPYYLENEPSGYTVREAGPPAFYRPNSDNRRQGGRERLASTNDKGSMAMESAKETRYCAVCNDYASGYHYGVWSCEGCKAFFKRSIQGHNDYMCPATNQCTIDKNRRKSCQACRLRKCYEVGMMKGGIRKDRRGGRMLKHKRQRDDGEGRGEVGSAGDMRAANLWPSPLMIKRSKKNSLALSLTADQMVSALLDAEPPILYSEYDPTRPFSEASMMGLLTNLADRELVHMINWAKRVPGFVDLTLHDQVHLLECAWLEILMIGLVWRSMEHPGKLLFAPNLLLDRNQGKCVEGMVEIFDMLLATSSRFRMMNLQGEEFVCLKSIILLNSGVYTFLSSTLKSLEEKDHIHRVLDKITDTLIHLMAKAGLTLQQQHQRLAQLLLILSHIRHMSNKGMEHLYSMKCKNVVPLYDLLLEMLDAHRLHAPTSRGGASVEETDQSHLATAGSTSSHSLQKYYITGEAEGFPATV
Chain of Steroid hormone receptor ERR1 (Homo sapiens) (P11474 whole entry, looked up, the tested form may be a part): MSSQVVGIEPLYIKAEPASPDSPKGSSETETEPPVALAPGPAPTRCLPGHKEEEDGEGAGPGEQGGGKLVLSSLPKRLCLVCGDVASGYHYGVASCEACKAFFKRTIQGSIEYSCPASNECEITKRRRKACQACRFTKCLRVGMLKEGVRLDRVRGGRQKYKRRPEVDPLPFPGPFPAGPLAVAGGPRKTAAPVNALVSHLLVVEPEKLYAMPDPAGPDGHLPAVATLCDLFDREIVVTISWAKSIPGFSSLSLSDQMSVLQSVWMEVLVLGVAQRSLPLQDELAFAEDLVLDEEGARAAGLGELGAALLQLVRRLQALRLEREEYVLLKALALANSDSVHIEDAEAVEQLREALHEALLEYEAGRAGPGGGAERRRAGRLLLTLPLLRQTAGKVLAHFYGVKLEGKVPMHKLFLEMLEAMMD

CCc1cccc(C)c1N
active: [2] 47.7 µM
not listed: [18]
inactive: all other assays above

CC(=O)CCC=C(C)C
not listed: [8] | [14] | [16]
inactive: all other assays above

CCOB(OCC)OCC
not listed: [13] | [14] | [17] | [18]
inactive: all other assays above

CC(c1cc(C(C)(C)C)cc(C(C)(C)C)c1O)c1cc(C(C)(C)C)cc(C(C)(C)C)c1O
active: [2] 0.078 µM
not listed: [12] | [13] | [14] | [16] | [17]
inactive: all other assays above

CC(C)C(=O)OCCc1ccccc1
not listed: [8] | [14] | [16]
inactive: all other assays above
